From PubChem BioAssay AID1159580 (chemical genetic matrix, 2015)
“And” between values parts separate entries of the source, which are not always exact repeats. Identical values can stand only once. Among all 5,500 compounds or so, about 2,000 (36%) were called active. Inconclusive results (about 18%) are left out. Cut-off read from the data, not from the text of the source: active = normalized growth mostly below about 0.91 (no sharp cut-off); inconclusive = no clear call, values can overlap the other calls; inactive = mostly above about 0.92. The list shows a part of the results.

Test: chemical genetic growth profiling, strain panel (AID 1159580);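 note: tested at 20 µM; growth read once vehicle control cultures reached saturation at 30 °C; 1 = growth at the plate median or of vehicle wells; lower values mean less growth of the strain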
Settings: S. cerevisiae deletion strains, growth OD

Measured: normalized growth

CC(=O)N(O)CCCCCNC(=O)CCC(=O)N(O)CCCCCNC(=O)CCC(=O)N(O)CCCCCN
inactive: locus YAL013W, strain DEP1, stronger effect = lower value 0.997 | locus YAL021C, strain ccr4, stronger effect = lower value 0.959 | locus YAL026C, strain drs2, stronger effect = lower value 1 | locus YAL030W, strain snc1, stronger effect = lower value 1 | locus YBL061C, strain skt5, stronger effect = lower value 1 | locus YBR009C, strain hhf1, stronger effect = lower value 1 | locus YBR023C, strain chs3, stronger effect = lower value 1.02 | locus YBR171W, strain sec66, stronger effect = lower value 1.01 | locus YBR229C, strain ROT2, stronger effect = lower value 1.01 | locus YBR231C, strain swc5, stronger effect = lower value 0.967 | locus YBR279W, strain paf1, stronger effect = lower value 0.99 | locus YCL011C, strain gbp2, stronger effect = lower value 1.04 | locus YCL016C, strain dcc1, stronger effect = lower value 1.03 | locus YCL029C, strain bik1, stronger effect = lower value 1.04 | locus YCL069W, strain vba3, stronger effect = lower value 0.994 | locus YCR088W, strain abp1, stronger effect = lower value 1.02 | locus YDL005C, strain med2, stronger effect = lower value 1.01 | locus YDL035C, strain GPR1, stronger effect = lower value 0.987 | locus YDL040C, strain nat1, stronger effect = lower value 1 | locus YDL074C, strain BRE1, stronger effect = lower value 0.907 | locus YDL101C, strain DUN1, stronger effect = lower value 1.01 | locus YDL185W, strain tfp1, stronger effect = lower value 0.967 | locus YDL192W, strain arf1, stronger effect = lower value 1.01 | locus YDR001C, strain nth1, stronger effect = lower value 1.03 | locus YDR069C, strain doa4, stronger effect = lower value 0.978 | locus YDR101C, strain arx1, stronger effect = lower value 1.04 | locus YDR137W, strain rgp1, stronger effect = lower value 1.12 | locus YDR150W, strain NUM1, stronger effect = lower value 1.01 | locus YDR159W, strain sac3, stronger effect = lower value 1.05 | locus YDR162C, strain NBP2, stronger effect = lower value 0.997 | locus YDR195W, strain ref2 1.03 | locus YDR297W, strain sur2, stronger effect = lower value 0.997 | locus YDR318W, strain mcm21, stronger effect = lower value 1.02 | locus YDR334W, strain swr1, stronger effect = lower value 0.998 | locus YDR335W, strain msn5, stronger effect = lower value 0.987 | locus YDR388W, stronger effect = lower value 1.02 | locus YDR392W, strain spt3, stronger effect = lower value 1.2 | locus YDR502C, strain sam2, stronger effect = lower value 1.04 | locus YEL003W, strain gim4, stronger effect = lower value 0.961 | locus YEL037C, strain rad23, stronger effect = lower value 0.997 | locus YEL061C, strain CIN8 (second series), stronger effect = lower value 1.01 | locus YEL061C, strain CIN8, stronger effect = lower value 1.01 | locus YER015W, strain faa2, stronger effect = lower value 0.944 | locus YER016W, strain bim1, stronger effect = lower value 1.01 | locus YER110C, stronger effect = lower value 1.01 | locus YER111C, strain swi4, stronger effect = lower value 0.973 | locus YER155C, strain BEM2 (second series), stronger effect = lower value 1.06 | locus YER155C, strain BEM2, stronger effect = lower value 1.04 | locus YER167W, strain BCK2, stronger effect = lower value 1.05 | locus YFR010W, strain ubp6, stronger effect = lower value 0.986 | locus YGL078C, strain dbp3, stronger effect = lower value 1.07 | locus YGL086W, strain mad1, stronger effect = lower value 1.01 | locus YGL167C, strain pmr1, stronger effect = lower value 0.978 | locus YGL173C, strain kem1, stronger effect = lower value 0.99 | locus YGL227W, strain vid30, stronger effect = lower value 1.02 | locus YGL240W, strain doc1, stronger effect = lower value 1.01 | locus YGL248W, strain PDE1, stronger effect = lower value 0.987 | locus YGL253W, strain hxk2, stronger effect = lower value 0.989 | locus YGR078C, strain PAC10, stronger effect = lower value 0.983 | locus YGR135W, strain pre9, stronger effect = lower value 0.994 | locus YGR252W, strain gcn5, stronger effect = lower value 0.771 | locus YHR013C, strain ard1, stronger effect = lower value 0.984 | locus YHR027C, strain rpn1, stronger effect = lower value 0.94 | locus YHR030C, strain SLT2, stronger effect = lower value 1.02 and 1.05 | locus YHR079C, strain IRE1 (second series), stronger effect = lower value 1.02 | locus YHR079C, strain IRE1, stronger effect = lower value 1.05 | locus YHR094C, strain hxt1, stronger effect = lower value 1.02 | locus YHR129C, strain ARP1, stronger effect = lower value 1.01 | locus YHR142W, strain chs7, stronger effect = lower value 0.981 | locus YHR200W, strain rpn10, stronger effect = lower value 1.03 | locus YIL066C, strain RNR3, stronger effect = lower value 1.01 | locus YIL073C, strain SPO22, stronger effect = lower value 0.95 | locus YIL125W, strain kgd1, stronger effect = lower value 1.04 | locus YIR030C, strain dcg1, stronger effect = lower value 1.03 | locus YJL092W, strain hpr5, stronger effect = lower value 1.03 | locus YJL095W, strain BCK1 (second series), stronger effect = lower value 1.01 | locus YJL095W, strain BCK1, stronger effect = lower value 0.959 and 1.05 | locus YJL115W, strain asf1, stronger effect = lower value 1.01 | locus YJL129C, strain trk1, stronger effect = lower value 1.01 | locus YJL134W, strain LCB3, stronger effect = lower value 1.01 | locus YJL154C, strain vps35, stronger effect = lower value 1.01 | locus YJL164C, strain tpk1, stronger effect = lower value 1.03 | locus YJL166W, strain qcr8, stronger effect = lower value 1.02 | locus YJL168C, strain set2, stronger effect = lower value 1.01 | locus YJL187C, strain SWE1 (second series), stronger effect = lower value 0.975 | locus YJL187C, strain SWE1, stronger effect = lower value 0.987 | locus YJR043C, strain POL32, stronger effect = lower value 1.02
active: locus YBR021W, strain FUR4, stronger effect = lower value 0.845
